{"source": "PubChem BioAssay (NCATS)", "note": "Values without a mark were called inactive. Inconclusive results are not listed. Calls of active or inactive are those of the source. The call rests on the fitted dose curve; in most records, active means well fitted activation curve with a large enough effect; inconclusive means small, poorly fitted or top-dose-only effect; inactive means flat fitted curve, though single readings scatter."}
{"assay": "Cellular Toxicity (caspase-3) HepG2 (AID 654);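 further: cells exposed to compound for 16 hours before reading; 0% = DMSO alone and 100% = caspase signal from 100 µM tamoxifen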", "details": "HepG2 caspase-3 activation, luminescence, 0% = DMSO only, 100% = tamoxifen; series mostly up to 92.2 µM; caspase-3 activation: at the top concentration", "summary_of_the_method": "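Concentration-response AC50 values reflect caspase-3/7 induction in HepG2 cells after 16 hours of compound exposure, quantified by luminescence from liberated aminoluciferin and referenced to 100 uM tamoxifen as full stimulation.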", "units": {"caspase-3 activation": "%"}}
{"smiles": "Cn1cnc([N+](=O)[O-])c1Sc1ncnc2nc[nH]c12", "caspase-3 activation": 0.159}
{"smiles": "NS(=O)(=O)c1cc2c(cc1Cl)NC=NS2(=O)=O", "caspase-3 activation": 0.383}
{"smiles": "CC(=O)Oc1ccccc1C(=O)O", "outcome": "inactive"}
{"smiles": "CCCC(CCC)C(=O)O", "caspase-3 activation": 0.0909}
{"smiles": "O=c1[nH]cnc2[nH]ncc12", "caspase-3 activation": -0.109}
{"smiles": "NC(=O)c1cnccn1", "caspase-3 activation": 0.0746}
{"smiles": "NC(N)=NC(=O)c1nc(Cl)c(N)nc1N", "caspase-3 activation": -1.33}
{"assay": "Cellular Toxicity (caspase-3) Jurkat (AID 655);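 further: cells exposed to compound for 16 h at 37 °C before reading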", "details": "Jurkat caspase-3 activation, luminescence, DMSO = 0%, tamoxifen = 100%; series mostly up to 92.2 µM; caspase-3 activation: at the top concentration", "summary_of_the_method": "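Luminescent caspase-3/7 readout (aminoluciferin substrate cleavage) in human T-cell leukemia Jurkat cells after 16 hr compound exposure. Concentration-response normalized to DMSO and 100 uM tamoxifen; AC50 by standard Hill equation.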", "units": {"caspase-3 activation": "%"}}
{"smiles": "Cn1cnc([N+](=O)[O-])c1Sc1ncnc2nc[nH]c12", "caspase-3 activation": 5.44}
{"smiles": "NS(=O)(=O)c1cc2c(cc1Cl)NC=NS2(=O)=O", "caspase-3 activation": 0.195}
{"smiles": "CC(=O)Oc1ccccc1C(=O)O", "outcome": "inactive"}
{"smiles": "CCCC(CCC)C(=O)O", "caspase-3 activation": -0.269}
{"smiles": "O=c1[nH]cnc2[nH]ncc12", "caspase-3 activation": 0.609}
{"smiles": "NC(=O)c1cnccn1", "caspase-3 activation": -1.3}
{"smiles": "NC(N)=NC(=O)c1nc(Cl)c(N)nc1N", "caspase-3 activation": 1.75}
